From PubChem BioAssay
This is a sample that favours compounds with a hit; in the whole collection about 10% have one here.
GLS inh: blocks human kidney-isoform glutaminase activity; O94925; GLS enzymatic activity, qHTS titration; Potency, µM (top dose mostly 45.5 µM), for inactives: top-dose activity change, negative = inhibition, actives largely listed as inhibitors; hit rate 0.21% among 410,000; note: % is set by controls: 0 for no effect and ±100 for the full control effect
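hKGA in 45 mM KH2PO4 (pH 8.2), 0.02% Tween-20 with compound, then 1mM L-Glutamine (stock as added) plus glutamate oxidase/HRP/Amplex red coupling mix. Fluorescence read initially and after 30 min at RT; signal change reflects glutamate formation.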
JMJD2A Tudor inh: JMJD2A Tudor domain (human) inhibition; O75164; AlphaScreen JMJD2A-Tudor / H3K4me3 peptide binding; Potency, µM (series often up to 114 µM), inactives show at the top dose activity change, negative = inhibition, actives largely listed as inhibitors; hit rate 4.4% among 390,000; AID 504339; note: % is set by controls: 0 for no effect and ±100 for the full control effect; nearly all actives have a fitted effect of over 50% in size
G9a block: G9a (human) methyltransferase inhibition | Potency, µM (titrated, usually from 102 µM), inactives show top-dose activity, negative = inhibition, actives largely listed as inhibitors | G9a H3K9 monomethylation, AlphaScreen, 2 h | hit rate 8.8% among 350,000 | Q96KQ7; note: % is set by controls: 0 for no effect and ±100 for the full control effect; nearly all actives have a fitted effect of over 75% in size
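Readings reflect AlphaScreen signal from monomethyl-H3K9 antibody detection. HMT at 20 nM; substrate b-H3K9 500 nM; cofactor SAM 20 uM; 2 h RT reaction; compounds tested as titrations in qHTS with 15 min preincubation.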
L3MBTL1 block: L3MBTL1 (human) inhibition; Potency, µM (highest dose often 57.1 µM), without a hit: top-dose activity, negative = inhibition, usual class: inhibitors; Q9Y468; AlphaScreen L3MBTL1–H3K9me1 peptide binding; hit rate 0.66% among 230,000; note: % is set by controls: 0 for no effect and ±100 for the full control effect; nearly all actives have a fitted effect of over 60% in size
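L3MBTL1 (50 nM) pre-complexed 30 min with biotinylated H3(1-15)K9me1 peptide (75 nM), then compounds added for 30 min at room temperature; AlphaScreen streptavidin donor/nickel chelate acceptor beads (10 ug/mL final) read after 30 min dark incubation.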
BAZ2B inh: inhibitors of human BAZ2B bromodomain. AID 504333. hit rate 4.4% among 360,000. AlphaScreen BAZ2B-H3K14Ac peptide displacement. Q9UIF8. Potency, µM (top dose mostly 114 µM), for inactives: at the top dose activity change, negative = inhibition, hits mostly inhibitors; note: % is set by controls: 0 for no effect and ±100 for the full control effect; nearly all actives have a fitted effect of over 60% in size
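BAZ2B (50 nM) with biotin-H3(5-23)K14Ac peptide (50 nM) in PBS pH 7.4, 0.01% Tween-20, preformed 30 min, then compound 30 min at room temperature; top concentration 110uM. AlphaScreen streptavidin donor/nickel chelate acceptor beads (10 ug/mL final), 20 min dark, signal read.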
HP1b chromo inh: inhibitors of HP1-beta chromodomain binding to methylated histone tails. P83916. AlphaScreen HP1-beta / biotin-H3K9me3 peptide binding. Potency, µM (titrated, usually from 114 µM), for inactives: top-dose activity change, negative = inhibition, actives largely listed as inhibitors. hit rate 0.56% among 390,000. AID 540317; note: nearly all actives have a fitted effect of over 70% in size
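HP1-beta protein (50 nM final) preincubated 30 min at room temperature with biotinylated H3(1-18)K9me3 peptide (50 nM) in PBS pH 7.4, 0.01% Tween-20, then compound added for 30 min. AlphaScreen streptavidin donor/nickel chelate acceptor beads (10 ug/mL final), 30 min dark, luminescence read.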
The depositor's hits bear a star; ? = inconclusive; . = no result given; [ ] = another dose, or the depositor's remark. Calls come from the whole dose curve; as a rule, active = well fitted curve in the direction sought with a large enough effect; inconclusive = small, poorly fitted or top-dose-only effect, or another doubt; inactive = no such curve, though single readings can be large; an effect the other way counts as inactive or inconclusive. Potency is the fitted concentration of half-maximal effect.

SMILES	GLS inh	JMJD2A Tudor inh	G9a block	L3MBTL1 block	BAZ2B inh	HP1b chromo inh
CCCCN(C(=O)c1cc2ccccc2o1)c1c(N)n(CC(C)C)c(=O)[nH]c1=O	-7%	-9%	7%[59 µM]	9%	6%	36%
CN1CCC(=NNc2ccc(S(=O)(=O)N3CCOCC3)cc2[N+](=O)[O-])CC1	0%	-26%	-22%[59 µM]	-10%	-12%	-12%
Oc1ccc(CN2CCc3ccccc3C2)c2cccnc12	23%	10µM*	?	.	5.6µM*	-18%
Cc1ccccc1NC(=O)CSc1cn(CC(=O)N2CCCCCC2)c2ccccc12	2%	1%	-12%[59 µM]	.	-23%	31%
COCCNC(=S)Nc1ccc(N2CCCCC2)cc1	18%	?	8.9µM*	.	50µM*	?
CCOC(=O)c1c(-c2ccc(C)o2)csc1NC(=O)COC(=O)c1ccc(NC(N)=O)cc1	11%	?	3.5µM*	.	79µM*	-1%
Cc1ccc2oc(C(=O)Nc3sc4c(c3C(=O)NCc3cccnc3)CCCC4)cc(=O)c2c1	-7%	-10%	-14%[59 µM]	.	-15%	58%
CN(C)S(=O)(=O)N(CC(=O)N(Cc1ccccc1)Cc1ccccc1)c1ccccc1	0%	?	-4%[59 µM]	.	56µM*	8%
COc1ccc(Nc2c3c(nc4ccc(NC(=O)/C=C/c5cccc(OC)c5OC)cc24)CCCC3)cc1OC	2%	14µM*	11µM*	.	10µM*	?
Nc1nc(NCc2ccc(Cl)cc2)nc(NCCO)c1[N+](=O)[O-]	0%	-12%	-9%	0%	-3%	0%
COCCNC(=O)C(=O)Nc1ccc2nc3n(c(=O)c2c1)CCCCC3	-1%	6%	-1%[59 µM]	.	4%	40%
Nc1nc(-c2ccco2)nn1C(=O)c1ccc(Cl)cc1	-2%	0%	15%[59 µM]	-3%	-4%[57.1 µM]	49%
COc1ccc(N2CCN(CCC(=O)c3ccc4ccccc4c3)CC2)cc1	11%	?	10µM*	.	?	-10%
COc1ccc(C2C=C(c3ccc(F)cc3)Nc3nc(-c4ccc(Cl)cc4)nn32)cc1 (stereo unspecified)	-29%	-34%	-13%[59 µM]	.	-1%	68%
Cc1ccc(NC(=O)CN(C)CC(=O)Nc2ccc(F)c(Cl)c2)cc1	7%	14µM*	32µM*	?	50µM*	?
Brc1cccc(-c2nn(-c3ccccc3)c3c2cnc2cc4c(cc23)OCO4)c1	-1%	-9%	-6%[59 µM]	.	.	62%
CN(C)CC/C=C1\c2ccccc2COc2ccc(CC(=O)O)cc21	-10%	.	23%[59 µM]	.	.	.
Cc1nn(CC(=O)Nc2ccc(C(C)C)cc2)c(=O)c2c(C)n(-c3ccc(Cl)cc3)nc12	5%	-4%	12%[59 µM]	.	5%	20%[57 µM]
O=[N+]([O-])c1ccc(C2Oc3ccccc3C3CC(c4ccccc4)=NN32)s1 (stereo unspecified)	.	.	10µM*	-13%	?	.
CC(=O)C1=C(O)C(=O)N(c2ccc(S(N)(=O)=O)cc2)C1c1ccc([N+](=O)[O-])cc1 (stereo unspecified)	-6%	-7%	13%[0.501 µM]	5%	?	22%
O=C(CS(=O)(=O)c1cccc2nsnc12)Nc1ccccc1Cl	-9%	-17%	-2%[59 µM]	.	-4%	10%[57 µM]
Cc1ccc(C)c(Cn2cnc3ccccc3c2=O)c1	-4%	-11%	2%[59 µM]	.	6%	19%
CC(=O)Nc1ccc(SCC(=O)c2cc(C)ccc2C)cc1	6%	-1%	?	.	-37%	32%
CCc1nnc(NC(=O)C2Cc3ccccc3CN2S(=O)(=O)c2ccc(C)cc2)s1 (stereo unspecified)	-20%	?	40µM*	-3%	?	0%
Cc1ccc(OC(=O)c2cccc([N+](=O)[O-])c2)c(-n2nc3ccccc3n2)c1	12%	-19%	21%[59 µM]	13%	-6%	17%
SMILES	GLS inh	JMJD2A Tudor inh	G9a block	L3MBTL1 block	BAZ2B inh	HP1b chromo inh
CCC(O)c1nc2ccccc2n1Cc1cc(C)ccc1C (stereo unspecified)	8%	-19%	4%[59 µM]	.	-18%	44%
O=C(O)CC(NS(=O)(=O)c1ccc(Cl)s1)c1ccccc1 (stereo unspecified)	18%	-10%	1%[59 µM]	.	7%[57.1 µM]	33%
CCOc1cc(N2CCOCC2)c(OCC)cc1NC(=O)CN1CCCC1	6%	?	3.2µM*	-10%	13µM*	4%
C=CCn1c(COc2ccccc2)nnc1SCC(=O)Nc1ccc2c(c1)OCCO2	2%	-13%	0%	-5%	-27%	9%
COc1cc(NC(=O)c2noc3c2CC(C(C)(C)C)CC3)cc(OC)c1OC (stereo unspecified)	-6%	-8%	-26%[59 µM]	.	-19%	29%
CCN1CCN(Cc2c(O)ccc3c2O/C(=C\c2ccccc2)C3=O)CC1	0%	-11%	79µM*	.	?	42%
O=C(NCc1cccc(F)c1)C1CCN(c2nc3ccccc3nc2C(F)(F)F)CC1	-17%	-5%	-1%[59 µM]	.	0%	16%
CCOc1ccc(-c2nonc2NC(=O)c2oc3c(C)c(C)ccc3c2C)cc1OCC	2%	-19%	9%[59 µM]	.	1%	14%
CCOC(=O)c1ccc(OC(=O)c2cn(-c3cccc(OC)c3)c(=O)c3ccccc23)cc1	9%	-16%	0%[59 µM]	.	6%	25%[57 µM]
CN(C(=O)Cn1nc(Cc2cccnc2)c2ccccc2c1=O)c1cccc(C(F)(F)F)c1	-1%	-20%	-19%[59 µM]	.	-8%	51%
CCc1c(C)sc(NC(=O)C2CC2c2ccccc2)c1C(N)=O (stereo unspecified)	-9%	-31%	14µM*	-7%	-5%	0%
CCN1CCN(CCOCCOc2ccccc2)CC1	4%	18µM*	.	-19%	79µM*	?
Cc1cc(C=C2C(=O)c3ccccc3C2=O)c(C)n1-c1ccc(C(=O)O)cc1	-4%	-27%	35µM*	?	?	-11%
COc1ccccc1NC(=O)CN1CCC(n2nnc3cc(F)ccc32)CC1	13%	-12%	3%[12.7 µM]	.	-2%	43%
COc1cc2c(cc1O)CCC1C2CC[C@]2(C)[C@@H](O)CC[C@@H]12 (stereo partly specified)	.	.	40µM*	.	.	.
COc1ccccc1N1CCN(C2CCN(C(=O)COc3ccccc3)CC2)CC1	3%	-18%	10µM*	-1%	50µM*	4%
CCOc1ccc(CC(=O)Nc2c(C(=O)Nc3ccc(OC)cc3OC)oc3ccccc23)cc1	2%	-9%	5%[59 µM]	.	-12%	42%
